# TSHR ag: activates the human thyroid stimulating hormone receptor | P16473 | HEK293-CNG-TSHR cells (CNG channel as cAMP sensor), membrane potential dye, cAMP | Potency, µM (doses to about 57.1 µM), for inactives: at the highest dose activation, hits mostly activators | 73,000 tested, 0.48% active | AID 926; active = well fitted activation curve with a large enough effect in the main read-out, with a control signal flat, not every such curve was filed as active; inconclusive = small, poorly fitted or top-dose-only effect, or a change in a side signal; inactive = no such curve, though single readings can be large or run the other way; % of control where 0% means no effect;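 also: the control signal comes from parental cells without the receptor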
#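 HEK 293 cells stably expressing TSHR and a modified CNG channel, with CNG-only parental cells as counterscreen, were preloaded 60 min at room temperature with membrane potential dye containing 100 uM RO 20-1724. Compound exposure was 30 min, and depolarization was read as fluorescence at 590 nm.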
# Luciferase inh: blocks Photinus pyralis firefly luciferase activity; P08659; purified firefly luciferase, luminescence, 8 min; Potency, µM (series often up to 57.1 µM), inactives show top-dose activity change, negative = inhibition, most hits filed as inhibitors; 72,000 tested, 2.2% active; also: % is scaled to controls: 0 for no effect and ±100 for the full control effect; nearly all actives have a fitted effect of over 40% in size
#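 Compounds were tested as concentration series (qHTS) against purified P. pyralis luciferase with luciferin and 10 uM ATP in 50 mM imidazole pH 7.2, 50 mM KCl, 7 mM MgCl2, 0.01% Tween 20, 0.05% BSA. Luminescence was read after 8 min at ambient temperature.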
# 15-hLO inh: 15-hLO (ALOX15) enzyme inhibition; purified 15hLO-1, xylenol orange hydroperoxide absorbance; AID 887; 74,000 tested, 1.4% active; P16050; Potency, µM (doses to about 57.1 µM), for the others: top-dose activity change, negative = inhibition, actives largely listed as inhibitors; also: % is scaled to controls: 0 for no effect and ±100 for the full control effect; nearly all actives have a fitted effect of over 55% in size
# Target sequence (P16050 whole entry, looked up): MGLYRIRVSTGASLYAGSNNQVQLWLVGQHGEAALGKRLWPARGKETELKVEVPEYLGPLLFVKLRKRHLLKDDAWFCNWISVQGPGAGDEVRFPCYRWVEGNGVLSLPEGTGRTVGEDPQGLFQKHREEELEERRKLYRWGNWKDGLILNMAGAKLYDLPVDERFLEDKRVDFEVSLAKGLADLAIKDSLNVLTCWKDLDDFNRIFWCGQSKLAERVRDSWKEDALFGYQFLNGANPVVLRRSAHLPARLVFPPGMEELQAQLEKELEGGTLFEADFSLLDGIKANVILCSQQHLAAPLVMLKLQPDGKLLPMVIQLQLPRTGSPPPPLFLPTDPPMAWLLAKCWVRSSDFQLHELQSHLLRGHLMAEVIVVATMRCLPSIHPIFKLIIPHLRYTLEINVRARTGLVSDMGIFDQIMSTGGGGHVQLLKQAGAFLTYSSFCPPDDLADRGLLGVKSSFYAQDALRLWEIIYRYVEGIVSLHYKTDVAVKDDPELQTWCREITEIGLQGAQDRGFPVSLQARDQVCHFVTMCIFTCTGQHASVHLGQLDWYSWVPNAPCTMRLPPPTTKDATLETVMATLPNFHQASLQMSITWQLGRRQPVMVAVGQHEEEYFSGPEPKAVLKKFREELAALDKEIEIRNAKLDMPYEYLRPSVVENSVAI
#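 Compounds were preincubated 15 min at room temperature with 40 nM purified human enzyme (25 mM Hepes pH 7.5, 0.01% Triton X-100); 50 uM arachidonic acid reacted 6 min. Fe-xylenol orange detection, 30 min, absorbance ratio 573/405 nm.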
# Tau fil binding: tau filament binding; recombinant tau filaments, thioflavin S fluorescence, 15 h; filaments grown with octadecylsulfate alongside compound; Potency, µM (highest dose often 57.1 µM), inactives show at the highest dose activity change, negative = inhibition; 71,000 tested, 2% active;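 also: % is scaled to controls: 0 for no effect and ±100 for the full control effect; actives lower thioflavin S fluorescence by blocking filaments or displacing dye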
#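 ThS-based fibril read: tau 1 uM final, inducer ODS 30 uM final, 37 C for 15 h, ex 450/em 510 nm.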
# Bst PK mod: alters activity of Bacillus stearothermophilus pyruvate kinase. purified pyruvate kinase, luminescence ATP production; ribose 5-phosphate activator present at AC10. Potency, µM. 51,000 tested, 1.2% active; in the data active = potency below about 11 µM; inconclusive = mostly about 12 µM to 25 µM;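 the screen sought inhibitors and activators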;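 also: scaled between full activation by ribose 5 phosphate and full inhibition by luteolin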
# HEK293 cAMP cs: parental HEK293 cAMP activation (counter-screen) | 73,000 tested, 2.5% active | parental HEK293 CNG cAMP sensor, membrane potential fluorescence | Potency, µM (doses to about 57.1 µM), without a hit: at the highest dose activation, hits mostly activators; also: % of control where 0% means no effect; nearly all actives have a fitted effect of over 55% in size
#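 Parental HEK 293 cells stably expressing a modified CNG channel (no TSHR) report cAMP rise as membrane depolarization. Membrane potential dye with 100 uM RO 20-1724 was loaded for 60 min at room temperature, then compound added for 30 min; fluorescence read at 590 nm.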
# The depositor's hits bear a star; ? = inconclusive; · = not tested or not shown; [ ] = remark or other dose. Only some compounds are listed: those with a hit (about 7.8% of all), similar ones and a draw of the others. Unless noted, calls follow the shape of the dose curve; as a rule, active = well fitted curve in the direction sought with a large enough effect; inconclusive = small, poorly fitted or top-dose-only effect, or another doubt; inactive = no such curve, though single readings can be large; an effect the other way counts as inactive or inconclusive. Potency is read from the fitted curve at half-maximal effect.
SMILES,TSHR ag,Luciferase inh,15-hLO inh,Tau fil binding,Bst PK mod,HEK293 cAMP cs
O=S(=O)(O)c1ccc(-c2nnc(-c3ccccn3)nc2-c2ccc(S(=O)(=O)O)o2)o1,6%[11.4 µM],0%[11.4 µM],20%[11.4 µM],-15%[11.4 µM],·,-1%[11.4 µM]
[C-]#[N+]/C(C#N)=C\c1cc(C(C)(C)C)c(O)c(C(C)(C)C)c1,?,·,7%,·,·,2.5µM*
CC(NC(=O)c1cc(-c2ccc(O)cc2)on1)c1ccccc1 (stereo not drawn),·,-1%,-10%,-18%,·,15%
Cc1cc(C)c2c(c1)-c1c(ssc1=S)C(C)(C)N2C(=O)CSc1nncn1C,5%[11.4 µM],-2%,?,2µM*,·,-13%[11.4 µM]
CCCn1c(CN(C)Cc2ccccc2)nc2c1c(=O)n(C)c(=O)n2C,?,1%,-1%,5%,>57,?
CC(=O)C1(O)C(C)CC2C3CCC4CC(O)CCC4(C)C3=CCC21C (stereo not drawn),?,3%,-3%,2%,·,13µM*
C[C@H]1CN(S(=O)(=O)c2cccc3cnccc23)CCN1,3%,-2%,-15%,-4%,·,-16%
COc1cccc(CSCC(=O)O)c1,1%[11.4 µM],3%[11.4 µM],0%[11.4 µM],-1%[11.4 µM],·,12%[11.4 µM]
COc1ccc(CCNC(=O)C2CCC(CNc3c(N4CCCC4)c(=O)c3=O)CC2)cc1OC (stereo not drawn),-7%,·,0%,·,·,11%
COc1ccccc1-c1nc(N(C)C)c2ccccc2n1,·,0%[2.29 µM],?,16µM*,·,4%
COc1ccc(CCNc2oc(Cc3cccc4ccccc34)nc2C#N)cc1OC,20µM*,2%,-23%,74%,9.9*,23%
CN(CC[C@@H](Oc1ccc(-c2ccccc2)cc1)c1ccc(F)cc1)CC(=O)O,2%,-1%,-9%[25.6 µM],31%,·,-5%
O=C(NC1CCS(=O)(=O)C1)c1ccc(-c2ccc(Br)cc2)o1 (stereo not drawn),9%,-2%,-3%,18%,7.8*,-2%
O=C(Nc1ccc2c(c1)ncn2-c1ccccc1)c1ccco1,-4%,13µM*,-17%,-5%,10*,25%
CCOc1ccc(NC(=O)c2nn(C)cc2Br)cc1,·,10µM*,·,·,?,·
COC(=O)c1c(C)oc2ccc(NS(=O)(=O)c3cc(OC)ccc3OC)cc12,?,2%,-13%,46%,>57,?
CC(C)c1cccc2nc3c(c([Si](C)(C)C(C)(C)C)c12)Cn1c-3cccc1=O,14%,·,·,?,·,19%
COc1ccccc1N1CCN(C(c2ccc(Cl)cc2)c2nnnn2C(C)(C)C)CC1 (stereo not drawn),?,-1%,-12%,-18%,>57,2µM*
Cc1cc(N2CCC(C)CC2)n2ncc(-c3ccccc3)c2n1,10%,16µM*,1%,-17%,?,11%
CCCC(=O)Nc1nc2ccc(OC)cc2s1,?,13µM*,3%,-8%,·,?
Nc1cc(-c2ccccc2)ccc1O,11%,?,7.9µM*,25µM*,·,-6%
COc1ccc(C(=O)N2CCC3(CC2)CN(c2ncccn2)C3)cc1,-1%,-3%[11.4 µM],9%,-9%,·,4%
O=C(NC12CC3CC(CC(C3)C1)C2)N1CCC(n2nnc3ccccc32)CC1,12%,2%,2%,0%,>57,5%
O=C(O)c1cc(NS(=O)(=O)c2cccc3ccccc23)ccc1O,10%,1%,-5%,-1%,3.3*,3%
N#CCSc1nnc2ccc3ccccc3n12,6%,0%,7%,-2%,>57,-2%
CSc1nc2sc3c(c2c2nnnn12)CCCC3,·,0%[25.5 µM],·,·,>26,·
CCCCCNC(=O)C(C#N)c1nc2ccccc2nc1N1CCCC1 (stereo not drawn),-8%,1%,12%,-15%,>57,20%

# Bioassay records: PubChem BioAssay, National Center for Advancing Translational Sciences (NCATS)
